Screens (PubChem)
Pf growth 96h: P. falciparum growth inhibition at 96 hours; 6.9% of 320,000 active; P. falciparum luciferase reporter growth, 96 h; AID 504834; Potency, µM (top dose mostly 28.7 µM), without a hit: top-dose activity change, negative = inhibition, most hits filed as inhibitors; also: potency is read from the fitted curve at half-maximal effect; % is scaled to controls: 0 for no effect and ±100 for the full control effect
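Luminescence readout: decreased luciferase signal marks inhibited growth of reporter-expressing P. falciparum in infected red cells (2% hematocrit, 0.05% parasitemia final), exposed to compound two generations (96 h, 37 C, 5% CO2).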
Shiga toxin inh: inhibitors of Shiga toxin in Vero cells; Vero cells, Shiga toxin protein synthesis inhibition reporter; inhibition, % at 38.7 µM; 9.2% of 290,000 active; AID 2315; in the data active = inhibition mostly above about 28%, no sharp cut-off; inactive = mostly below about 43%; also: 0% is about no effect
CHX counter-1: counter-screen for Shiga toxin inhibitors: cycloheximide protein synthesis inhibition; cell reporter, cycloheximide protein synthesis inhibition counterscreen; max response, %; 12% of 300,000 active; in the data active = max response mostly above about 13%, no sharp cut-off; inactive = mostly below about 14%; also: read at 38.3 µM for the half of the compounds with a filed dose; 0% is about no effect
HCMV inh: blocks human cytomegalovirus replication; AID 1259415; HFF cells, HCMV-luciferase reporter, 72 h; active compounds read low; activity change, negative = inhibition, % at 57.5 µM; 4.5% of 410,000 active; in the data active = activity change below about -60%; inconclusive = no clear call, values can overlap the other calls; inactive = above about -39%; also: % is scaled to controls: 0 for no effect and ±100 for the full control effect
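Two compound doses tested in HFFs infected with HCMV-luciferase, MOI 1 PFU/cell, 72 h at 37C. Lysate luminescence read with OneGlo; data normalized against buffer-only and 10uM Salinomycin inhibitor controls.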
Pf growth 48h: inhibits P. falciparum growth in the first generation, 48 h | P. falciparum luciferase growth in erythrocytes, 48 h | AID 504832 | Potency, µM (doses to about 28.7 µM), for the others: at the highest dose activity change, negative = inhibition, hits mostly inhibitors | 5.9% of 310,000 active; also: potency is read from the fitted curve at half-maximal effect; % is scaled to controls: 0 for no effect and ±100 for the full control effect
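Firefly luciferase activity from engineered P. falciparum reports growth; inhibitors lower the luminescent signal. Cultures contained 2% hematocrit erythrocytes at 0.1% final parasitemia.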
CHX counter-2: protein synthesis counter-screen activity for Shiga toxin hits | shares compounds with Shiga toxin inh | Cycloheximide counterscreen, protein synthesis reporter, Shiga toxin assay | Potency, µM (doses to about 38.3 µM), for inactives: top-dose activity (activation), most hits filed as activators | 3% of 510 active | AID 2318; calls by dose curve; also: potency is read from the fitted curve at half-maximal effect; 0% is about no effect
Active calls of the source: *; ? = inconclusive; . = no result given; + = active, no number. A selection: hits, their analogues and other compounds. The true share with any hit is near 20%. Unless noted, calls follow the shape of the dose curve; as a rule, active = well fitted inhibition curve with a large enough effect; inconclusive = small, poorly fitted or top-dose-only effect, or another doubt; inactive = no such curve, though single readings can be large or run the other way.

SMILES	Pf growth 96h	Shiga toxin inh	CHX counter-1	HCMV inh	Pf growth 48h	CHX counter-2
COc1ccc(Cn2c(SCc3ccc(C(=O)NC4CCCC4)cc3)nc3ccncc32)cc1	.	.	.	7.6	.	.
Cc1ccc(NC2=NCC(=O)N2C2CCCC2)cc1	5.86µM*	57.9*	7.2	20.6	15.1%	-1.9%
COc1ccc(O)c(/C=C2/SC(=S)N(Cc3ccccc3)C2=O)c1	35.3%	11.8	4.0	-23.8	?	.
Nc1nc(-c2ccc3c(c2)CCC(=O)N3)cs1	67.5%	42.0*	7.1	49.0	62.7%	?
COc1ccccc1/C=C/C(=O)OCc1nc2ccccc2c(=O)[nH]1	-17.1%	45.4*	2.1	-21.5	?	1.0%
CCOC(=O)c1ccc(NC(=O)c2nc[nH]c2C(=O)NC)cc1	13.7%	-3.9	0.7	6.2	-7.2%	.
OC(CCN1CCC2(CC1)OCCO2)C(F)(F)F (stereo not drawn)	33.0%	-5.2	-3.5	?	485.2%	.
COc1cnc(-c2ccccc2)nc1Oc1ccc(C(C)(C)C)cc1	?	2.8	0.8	-29.4	?	.
COc1cc(OC)cc(-n2nc(C(=O)N3CC(C)CC(C)C3)c3ccccc3c2=O)c1 (stereo not drawn)	24.9%	23.2*	-2.6	-26.8	?	-2.0%
Cc1cncc(C(=O)O)[n+]1[O-]	4.6%	.	.	.	-6.8%	.
CC(C)CN1CCN(C(=O)CCc2nnc(Cc3c[nH]c4ccccc34)o2)[C@@H](C)C1=O	-12.1%	36.4*	17.3	88.0	-18.7%	?
O=C(Cn1c(NCCO)nc2ccccc21)c1ccccc1	9.28µM*	+	3.5	?	11.1%	-0.1%
Cc1cccc(C2CC(c3ccccc3)=NN2c2ccc(S(N)(=O)=O)cc2)c1 (stereo not drawn)	.	.	.	-12.9	.	.
O=C(Nc1ccc(O)cc1)/C(=C\C=C\c1ccccc1)NC(=O)c1ccccc1	35.5%	30.4*	2.5	9.3	5.7%	1.1%
COc1ccccc1NC(=O)Nc1nc(CC(=O)Nc2cc(F)ccc2F)cs1	?	.	.	-22.8	1.0%	.
Cc1cc(Cl)ccc1NC(=O)CN1CCC(C(O)(c2ccccc2)c2ccccc2)CC1	?	122.3*	-5.2	-67.1*	?	-2.1%
O=C(NCc1ccccn1)C1CC(c2ccc(Cl)c(Cl)c2)=NO1 (stereo not drawn)	0.2%	-23.7	-4.4	59.8	3.5%	.
COc1ccccc1CNC(=O)c1csc2c1CCCC2	17.4%	38.8*	6.3	24.3	21.4%	3.3%
COc1cc(C(=O)Nc2ccc3nc(SCc4ccc(C)cc4)sc3c2)cc(OC)c1OC	.	.	.	-17.9	.	.
COc1ccc(N(C=O)C(C(=O)Nc2c(C)cccc2C)c2ccccc2)cc1 (stereo not drawn)	.	.	.	38.3	.	.
COc1ccccc1NC(=O)Nc1cc(F)ccc1F	-26.2%	131.5*	15.7	?	17.8%	?
CCOc1ccc(Nc2ccc3nonc3c2[N+](=O)[O-])cc1	-4.3%	24.3	-2.1	?	-9.1%	.
CCOC(=O)c1ccc(N/C=C/C(=O)c2ccc(OC)c(OC)c2)cc1	-9.8%	57.8*	13.9	?	-12.5%	2.7%
Cc1nonc1OCCCNc1ccc([N+](=O)[O-])cc1Cl	-23.3%	116.0*	14.5	-77.7*	0.1%	?
CCCCn1c(=O)c(C(=O)Nc2ccccc2N)c(O)c2ccccc21	?	-5.4	-1.4	-13.1	-12.4%	.
SMILES	Pf growth 96h	Shiga toxin inh	CHX counter-1	HCMV inh	Pf growth 48h	CHX counter-2
O=C(O)c1cc(Cl)c2c(c1)OCO2	-0.8%	37.2	-5.1	-28.2	1.1%	.
CN(C)S(=O)(=O)Oc1ccsc1C(=O)Nc1ccc(Cl)c(Cl)c1	?	65.6*	9.6	67.9	?	3.4%
CCOc1ccccc1NC(=O)C1CCN(S(=O)(=O)c2cc(Br)cc3c2N(C(C)=O)CC3)CC1	.	.	.	1.9	.	.
CCC(C(=O)NCCc1cc(OC)ccc1OC)n1nc(C)c2sc3ccccc3c2c1=O (stereo not drawn)	.	.	.	-26.3	.	.
CC1CCN(C(=O)CSc2nnc(-c3ccccc3)o2)CC1	.	.	.	8.6	.	.
COC(=O)c1cc(-c2ccc(Cl)cc2)c2c(=O)[nH]c(=O)n(C)c2n1	.	.	.	-13.2	.	.
